Pf growth 48h: P. falciparum growth inhibition at 48 hours (one generation); actives 5.9% (n = 310,000); AID 504832; Potency, µM (highest dose often 28.7 µM), actives largely listed as inhibitors; P. falciparum luciferase growth in erythrocytes, 48 h
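First compound was added to culture medium, then infected red cells at 0.1% parasitemia and 2% hematocrit (final). After incubation at 37 C under 5% CO2, luciferase detection reagent was dispensed and light output recorded.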
SARS PLpro yeast: blocks SARS-CoV papain-like protease in a yeast assay. S. cerevisiae expressing SARS-CoV PLpro, growth rescue. Potency, µM (highest dose often 32.9 µM), hits mostly activators. actives 0.19% (n = 330,000); calls by dose curve; further: nearly all actives have a fitted effect of over 55% in size
Pf growth 96h: inhibits malaria parasite growth, 96 h. P. falciparum luciferase reporter growth, 96 h. actives 6.9% (n = 320,000). Potency, µM (doses to about 28.7 µM), usual class: inhibitors
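Readout is luminescence from an integrated firefly luciferase in P. falciparum. Red cells, 2% hematocrit and 0.05% parasitemia final, were cultured with compound through two parasite generations (96 hours) at 37 C, 5% CO2.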
AmpC inh no detg: blocks E. coli AmpC beta-lactamase in detergent-free assay | P00811 | AmpC nitrocefin hydrolysis, absorbance 480 nm, 0.0001% Triton | Potency, µM (top dose mostly 57.1 µM), hits mostly inhibitors | actives 0.52% (n = 330,000) | AID 485341; further: nearly all actives have a fitted effect of over 20% in size
Target sequence (P00811 whole entry, looked up): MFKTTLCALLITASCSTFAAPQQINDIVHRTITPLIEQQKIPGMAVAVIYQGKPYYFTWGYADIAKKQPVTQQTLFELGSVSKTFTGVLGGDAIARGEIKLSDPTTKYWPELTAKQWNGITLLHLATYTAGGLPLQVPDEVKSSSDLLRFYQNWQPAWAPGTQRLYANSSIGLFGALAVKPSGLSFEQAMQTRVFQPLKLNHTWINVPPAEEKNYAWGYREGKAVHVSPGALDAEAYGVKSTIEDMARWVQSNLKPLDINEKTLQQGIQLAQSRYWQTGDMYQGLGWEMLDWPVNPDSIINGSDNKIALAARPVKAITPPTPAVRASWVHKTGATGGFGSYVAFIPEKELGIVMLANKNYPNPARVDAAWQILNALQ
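20 mM phosphate pH 7.0 + 0.01% (detergent screen) or 0.0001% Triton X-100; 5.3 nM AmpC reagent; cpd preinc 15 min RT; nitrocefin (800 uM stock) to start; A480 q20 s × 4 min; Activity was normalised to no-enzyme and no-compound control wells.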
Sm TGR block: inhibitors of Schistosoma mansoni thioredoxin glutathione reductase. Q962Y6. purified TGR, DTNB reduction, TNB absorbance 405 nm. Potency, µM (titrated, usually from 114 µM), actives largely listed as inhibitors. actives 3% (n = 360,000). AID 485364; further: nearly all actives have a fitted effect of over 60% in size
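First, TGR (20 nM dispensed) and NADPH were mixed with compound. Second, a 15 min room-temperature incubation followed. Third, further NADPH and then DTNB were added to start the reaction. Finally, TNB absorbance was monitored kinetically.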
AmpC inh detg: AmpC beta-lactamase inhibition with detergent present. P00811. AmpC hydrolysis of nitrocefin, absorbance 480 nm, 0.01% Triton. Potency, µM (series often up to 114 µM), actives largely listed as inhibitors. actives 0.041% (n = 370,000); further: nearly all actives have a fitted effect of over 25% in size
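AmpC (5.3 nM in the dispensed reagent) in 20 mM phosphate pH 7.0 with 0.01% (detergent screen) or 0.0001% Triton X-100 was preincubated with compounds for 15 min at room temperature. Nitrocefin was then added from an 800 uM solution, and hydrolysis was followed at 480 nm.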
A number is an active result; n = inactive; u = inconclusive; x = no result given. In the library only some 12% were active in any assay of this set; here they are far more common. Unless noted, the call rests on the fitted dose curve; in most records, active means well fitted curve in the direction sought with a large enough effect; inconclusive means small, poorly fitted or top-dose-only effect, or another doubt; inactive means no such curve, though single readings can be large; an effect the other way counts as inactive or inconclusive.

SMILES	Pf growth 48h	SARS PLpro yeast	Pf growth 96h	AmpC inh no detg	Sm TGR block	AmpC inh detg
CCc1nc(N2CCN(C(=O)c3ccccc3)CC2)c(C#N)c2c1COC(C)(C)C2	9.28µM	n	u	n	n	u
O=C(C1CC1)N1CCC(c2nc(-c3ccc(S(=O)(=O)NCC4CCCO4)cc3)no2)CC1 (stereo unspecified)	9.3µM	n	n	n	n	n
O=C1CCCc2cc(S(=O)(=O)N3CCCC(C(=O)Nc4ccc(F)c(Cl)c4)C3)ccc2N1 (stereo unspecified)	x	x	x	x	n	n
COc1cc([N+](=O)[O-])ccc1NC(=O)Nc1nc2c(s1)CCCC2	1.5µM	n	n	n	n	n
COc1cc2cc(C(c3nnnn3C3CCCC3)N3CCCCC3)c(=O)[nH]c2cc1OC (stereo unspecified)	n	n	n	n	n	n
C[C@@H](NC(=O)c1coc(=O)c(Br)c1)c1ccccc1	n	n	n	n	n	n
CC(=O)Cn1cnc2c(sc3nc(C)cc(C)c32)c1=O	n	n	n	n	n	n

Source: PubChem BioAssay (National Center for Advancing Translational Sciences (NCATS))
